HDAC3 inhib: human HDAC3 inhibition; O15379; recombinant HDAC3, fluorogenic peptide/trypsin coupled, fluorescence; inhibition, % at 8.3 µM; 320,000 tested, 0.15% active; AID 2718; in the data active = inhibition above about 26%, passing the limit was not always enough
Target sequence (O15379 whole entry, looked up): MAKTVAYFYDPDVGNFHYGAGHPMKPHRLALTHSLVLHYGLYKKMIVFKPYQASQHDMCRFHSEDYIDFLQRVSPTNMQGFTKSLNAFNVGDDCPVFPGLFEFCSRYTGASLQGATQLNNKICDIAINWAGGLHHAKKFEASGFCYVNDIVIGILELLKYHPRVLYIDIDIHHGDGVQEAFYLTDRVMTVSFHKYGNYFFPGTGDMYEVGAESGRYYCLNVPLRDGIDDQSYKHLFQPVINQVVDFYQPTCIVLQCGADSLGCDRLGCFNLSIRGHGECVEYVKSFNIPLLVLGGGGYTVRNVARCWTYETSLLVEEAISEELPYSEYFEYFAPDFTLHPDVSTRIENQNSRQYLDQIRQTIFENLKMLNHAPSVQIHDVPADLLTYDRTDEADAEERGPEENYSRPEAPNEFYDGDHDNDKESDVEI
CHT block: human CHT choline transport inhibition | Q9GZV3 | CHT-expressing cells, membrane potential dye, choline response; active compounds read low | B-score at 10 µM | 310,000 tested, 0.86% active;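 active = B-score over 3 SD under the library average, and starting fluorescence ratio not unusually high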;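 note: choline stimulus applied at its EC90 after an EC20 pre-addition; B-score computed on integrated fluorescence ratio after choline addition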
CHT PAM: allosteric activators of human choline transporter CHT; CHT-expressing cells, membrane potential dye, choline EC20; active compounds read high; LV-AA mutant CHT in HEK293 cells; B-score at 10 µM; 310,000 tested, 0.49% active;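 active = initial fluorescence not abnormally high and integrated response B-score, plate-corrected, over 3 SD above library mean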
ANO1 activ: activates or potentiates the mouse TMEM16A chloride channel. Q8BHY3. HEK293 TMEM16A/YFP-H148Q/I152L, iodide quench fluorescence; active compounds read low. B-score at 10 µM. 340,000 tested, 0.3% active;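 active = fluorescence-ratio B-score plate-corrected deviation score at least 3 library SD below zero, with starting fluorescence score within 5 deviations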;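 note: channel opened by trigger with iodide after compound preincubation; score built on the fluorescence ratio of max minus min over baseline; more negative score means more quench and so TMEM16A activation or potentiation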
TMEM16A inh: blocks the mouse calcium-activated chloride channel TMEM16A | Q8BHY3 | HEK293 TMEM16A/YFP iodide influx fluorescence, ionomycin | normalized B-score (activity score, 25-100; higher = stronger inhibition) at 10 µM | 310,000 tested, 1.2% active;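 active = ratio plate-corrected score three or more library SD toward inhibition, starting fluorescence score within five deviations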;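 note: score derived from kinetic fluorescence span divided by baseline fluorescence per well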
PHOSPHO1 block: PHOSPHO1 (human) inhibition; Q8TCT1; recombinant PHOSPHO1, absorbance phosphatase assay; inhibition, % at 13.3 µM; 290,000 tested, 1.1% active; in the data active = inhibition above about 60%
Of the large screens only hits and unclear results are named; the others gave an inactive call. Sampled rows, rich in hits. Any-hit rate of the full collection: about 3.2%.

COc1cc(/C=C(\C#N)C(=O)Nc2cccc(C(=O)O)c2)ccc1OCc1ccc(F)cc1	none
Cc1ccc(OCc2nnc(SCC(=O)C(C)(C)C)n2Cc2ccco2)cc1	PHOSPHO1 block 61
Cc1ccc(NC(=O)COC(=O)c2ccc(Br)o2)cc1S(=O)(=O)N1CCCCC1	none (no result: CHT block, CHT PAM, TMEM16A inh, PHOSPHO1 block)
CCn1c(SCc2cccc(C)c2)nnc1-c1ccc(C)cc1	PHOSPHO1 block 69
Cc1ccc(O)c(C2=NNC(c3ccc(Cl)cc3)C2)c1 (stereo not drawn)	none
CC(C)(C)c1ccc(C(=O)NCC(=O)OCC(=O)Nc2ccccc2[N+](=O)[O-])cc1	none
c1ccc(Nc2cc(Nc3ccccc3)[nH]n2)cc1	PHOSPHO1 block 69
O=C(NCC1CCCO1)c1ccccc1-c1nc(-c2ccc(F)cc2)no1 (stereo not drawn)	TMEM16A inh 100
Cc1cc(C)c(NC(=O)COC(=O)C2CCCO2)c(C)c1 (stereo not drawn)	none (no result: CHT block, CHT PAM, TMEM16A inh, PHOSPHO1 block)
N#CCCCSc1nnc(CSc2nc3ccccc3s2)n1-c1ccccc1	none
Cc1ccc(NC(=O)CSc2nnc(-c3ccco3)c(-c3ccco3)n2)cc1	PHOSPHO1 block 60
COc1ccc(Oc2c(C)oc3c(CN4CCOCC4)c(O)ccc3c2=O)cc1	PHOSPHO1 block 60
O=C(c1cccnc1)N1CCC(c2nc3ccccc3[nH]2)CC1	none (no result: HDAC3 inhib, CHT block, CHT PAM, ANO1 activ, TMEM16A inh)
COc1ccc(C(=O)c2c(C(F)(F)F)oc3c2C(=O)c2ccccc2C3=O)cc1OC	PHOSPHO1 block 82.4
N#Cc1nc(COc2ccc(Cl)cc2)oc1N1CCCCCC1	none
Nc1cc(OC(=O)c2ccc(F)cc2)nn1S(=O)(=O)c1ccc(F)cc1	HDAC3 inhib 60
O=C(Cn1nc(-c2ccccc2)c2ccccc2c1=O)Nc1cccnc1	none
CC(O)CN(CC(C)O)c1ccc2c(c1)Cc1cc([N+](=O)[O-])ccc1-2 (stereo not drawn)	none (no result: HDAC3 inhib, CHT block, CHT PAM, TMEM16A inh, PHOSPHO1 block)
CCOc1ccc(C(=O)CCCC(=O)c2ccc(OCC)cc2)cc1	none
O=C(CSc1ccc(-c2ccccn2)nn1)Nc1cccc(F)c1	PHOSPHO1 block 61
CN(C(=O)COC(=O)c1cc(S(=O)(=O)N2CCOCC2)c(Cl)cc1Cl)C1CCS(=O)(=O)C1 (stereo not drawn)	none
Cc1cccc(C)c1OCCCN1CCOCC1	none
Cc1cccc(-c2nnc(SCc3nc4ccccc4[nH]3)n2Cc2ccco2)c1	PHOSPHO1 block 83
CCOC(=O)c1ccc(NC(=O)C2CCN(S(=O)(=O)c3ccccc3)CC2)cc1	none (no result: HDAC3 inhib, PHOSPHO1 block)
Cc1cccc(C(=O)N(C)c2nnc(-c3ccncc3)s2)c1	none (no result: PHOSPHO1 block)
C[C@H]1COC(=O)[C@@H](CC(=O)OC(C)(C)C)C/C=C\C[C@@H](CC(=O)N[C@H](CO)Cc2ccccc2)C(=O)N1	none (no result: CHT block, CHT PAM, TMEM16A inh, PHOSPHO1 block)
COc1ccc(CN2CCNC(=O)C2CC(=O)N(C)Cc2ccon2)c(OC)c1 (stereo not drawn)	none
CC(=O)c1ccc([N+](=O)[O-])c(CS(=O)(=O)c2ccc(Cl)cc2)c1	none (no result: ANO1 activ, PHOSPHO1 block)
CCCCN=C1SC(C(=O)Nc2sc3c(c2C(=O)OC)CCC3)C(N)=C1C(=O)N1CCOCC1 (stereo not drawn)	none (no result: PHOSPHO1 block)
CCC(=O)Nc1sc2c(c1C(N)=O)CCN(C(C)=O)C2	none
C=CC[C@H](CC(=O)NCCO)C(=O)NC[C@@H](OC(=O)[C@@H](CC=C)CC(=O)OC(C)(C)C)c1ccccc1	ANO1 activ -18 (no result: CHT block, CHT PAM, TMEM16A inh, PHOSPHO1 block)
O=C(c1ccco1)[C@@H]1[C@@H]2C(=O)N(c3ccccc3)C(=O)[C@@H]2C2c3ccccc3C=CN21 (stereo partly drawn)	PHOSPHO1 block 84
C=CCn1c(Cc2nc3ccccc3[nH]2)n[nH]c1=S	PHOSPHO1 block 89.9
Cc1cc(C(=O)CSc2nnc(-c3cccc(F)c3)n2N)c(C)n1Cc1ccc2c(c1)OCO2	TMEM16A inh 100
Cn1c(=O)[nH]c(=O)c2c1nc(SCC(=O)O)n2CCCc1ccccc1	none
CCc1ccc(/C=C2\SC(=S)N(CCCC(=O)Nc3ccccc3C(=O)O)C2=O)cc1	HDAC3 inhib inconclusive, TMEM16A inh 100
CCCCn1c(N)c(N(CCOC)C(=O)CCNC(=O)NC23CC4CC(CC(C4)C2)C3)c(=O)[nH]c1=O	none (no result: HDAC3 inhib, CHT block, CHT PAM, TMEM16A inh, PHOSPHO1 block)
O=[N+]([O-])c1cc(Cl)cc(/C=N\Nc2ccccn2)c1O	none
Cc1c(C(N)=O)c(-c2ccccc2)nn1-c1ccccc1	none
FC(F)(F)c1cccc(NC(=S)NNC(=S)NCc2ccccc2)c1	PHOSPHO1 block 104
CC(C)(C)n1cnc2cc(NCc3ccc(Br)cc3)ccc21	ANO1 activ -9
CCC(=O)Nc1nc2ccc3sc(C)nc3c2s1	PHOSPHO1 block 64

High-throughput results as filed in PubChem.
